# Assay outcomes (PubChem)
# Only some compounds are listed: those with a hit (about 4.2% of all), similar ones and a draw of the others.
# GDH-TPI counter = counter-screen for M. tuberculosis FBA inhibitors: GDH-TPI coupled enzymes | GDH-TPI coupled enzyme counterscreen, NADH absorbance | inhibition, % at 4.8 µM | 1.2% of 360,000 active | AID 588335;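 note: 0% = DMSO wells and 100% = wells lacking the enzyme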
# CCHF vOTU inh-1 = blocks the CCHF virus ovarian tumor domain protease; CCHFV vOTU protease, Pep-AMC fluorescence; inhibition, % at 11.5 µM; 0.55% of 370,000 active; AID 651958; note: 0% = vehicle wells with enzyme and 100% = no enzyme wells
# Mtb FBA inh = inhibits M. tuberculosis FBA enzyme | 2.3% of 360,000 active | AID 588726 | P9WQA3 | inhibition, % at 1 µM | purified M. tuberculosis FBA, fluorescence read-out; in the data active = inhibition above about 27%;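 note: 0% = vehicle and 100% = reference inhibitor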
# RecA splice inh = Mtb RecA intein splicing inhibition; cell-free RecA intein splicing, fluorescence; inhibition, % (concentration not given with the values); 0.75% of 290,000 active; AID 2221; in the data active = inhibition above about 30%;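 note: 0% = vehicle wells and 100% = reference inhibitor control wells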
# Target sequence (P9WHJ3 whole entry, looked up, canonical isoform): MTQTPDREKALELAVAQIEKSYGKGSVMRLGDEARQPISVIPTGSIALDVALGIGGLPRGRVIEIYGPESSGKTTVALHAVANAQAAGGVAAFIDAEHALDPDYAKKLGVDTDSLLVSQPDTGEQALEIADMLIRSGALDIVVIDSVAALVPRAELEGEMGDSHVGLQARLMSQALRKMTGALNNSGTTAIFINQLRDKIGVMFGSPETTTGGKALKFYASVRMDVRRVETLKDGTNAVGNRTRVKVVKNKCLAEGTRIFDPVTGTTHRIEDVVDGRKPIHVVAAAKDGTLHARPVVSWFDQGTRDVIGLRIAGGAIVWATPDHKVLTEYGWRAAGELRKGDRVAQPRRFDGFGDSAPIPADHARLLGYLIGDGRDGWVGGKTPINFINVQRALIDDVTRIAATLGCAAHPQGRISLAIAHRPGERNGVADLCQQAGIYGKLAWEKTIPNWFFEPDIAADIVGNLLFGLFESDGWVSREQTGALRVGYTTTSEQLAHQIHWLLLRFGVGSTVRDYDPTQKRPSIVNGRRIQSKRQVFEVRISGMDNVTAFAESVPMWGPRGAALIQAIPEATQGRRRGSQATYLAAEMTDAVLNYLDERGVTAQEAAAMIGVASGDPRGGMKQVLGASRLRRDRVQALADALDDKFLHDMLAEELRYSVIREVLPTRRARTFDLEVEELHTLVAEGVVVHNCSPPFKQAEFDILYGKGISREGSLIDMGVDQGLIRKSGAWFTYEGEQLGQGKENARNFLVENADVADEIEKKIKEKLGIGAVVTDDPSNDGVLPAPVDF
# Mtb betalactam = beta-lactam sensitization of Mtb H37Rv; M. tuberculosis H37Rv growth with meropenem, percent inhibition; inhibition, % at 25 µM; 0.27% of 330,000 active; AID 434955; call rule not given here;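 note: growth measured after seven days incubation then overnight dye step; 0% = bacteria only wells and 100% = bacteria with antibiotic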
# CCHF vOTU inh-2 = confirmation of CCHF virus vOTU protease inhibitors; shares compounds with CCHF vOTU inh-1; Recombinant CCHFV vOTU, Pep-AMC fluorescence; inhibition, % at 11.5 µM; 17% of 1,900 active
# An asterisk follows results filed as active; · = no result shown. Cut-off read from the data, not from the text of the source, unless noted: active = inhibition above about 30%; inactive = the rest.
SMILES,GDH-TPI counter,CCHF vOTU inh-1,Mtb FBA inh,RecA splice inh,Mtb betalactam,CCHF vOTU inh-2
Cc1ccc(C2CC(=O)N3CN(c4ccc(Br)cc4)CSC3=C2C#N)o1 (stereo unspecified),-2,30*,-6,9,2,-1
COc1ccc(-c2csc(NC(=O)c3ccccc3NS(=O)(=O)c3ccc(C)cc3)n2)cc1,17,9,24,19,-3,·
Cc1nn(C)c(C(=O)N/N=C/c2ccccc2)c1[N+](=O)[O-],11,31*,3,2,-5,-13
O=C(Cc1cccs1)N/N=C/c1ccccc1,6,3,1,1,-6,·
C=CCNc1nc(NCCCN2CCCC2=O)c2sc(-c3ccccc3)cc2n1,21,-1,12,·,·,·
Cc1cc(C(=O)N/N=C2\CC(=O)c3ccccc32)c(C)n1-c1ccc(F)cc1,14,61*,-1,23,0,19
CC(=O)C1=C(C)OC2(O)c3ccccc3C(=O)C12O (stereo unspecified),4,71*,2,9,2,-8
O=C(CN1C(=O)/C(=C/c2ccco2)SC1=S)Nc1ccc(C(=O)O)c(O)c1,17,36*,-3,14,7,22
COc1cccc2c1C(=O)c1c(O)c3c(c(O)c1C2=O)C[C@](O)(C(C)=O)C[C@H]3O[C@@H]1C[C@@H](N)[C@@H](O)[C@@H](C)O1,2,31*,-3,-2,99,-7
Cc1cc(NS(=O)(=O)c2ccc(NC(=O)CSc3nc4sc(C)c(C)c4c(=O)n3Cc3ccco3)cc2)nc(C)n1,·,5,·,·,·,·
CC(=O)NS(=O)(=O)c1ccc(Nc2ccc([N+](=O)[O-])c3nonc23)cc1,18,30*,-28,9,3,13
CC(C)c1nn2c(N)c(/C=C3\C=Nc4ccccc43)c(=O)nc2s1,12,3,1,-9,-9,·
CCOC(=O)c1c(C)[nH]c(C(=O)CN(C)CC(=O)Nc2ccccc2C(F)(F)F)c1C,-5,31*,0,·,1,0
COc1ccccc1CCn1cnc(-c2ccccc2)c1CC(C)C,·,45*,·,·,·,18
COC(=O)[C@]12C[C@H](CC(=O)NCCc3ccccc3OC)C(=O)N(Cc3ccc(Cl)cc3Cl)C1=C[C@H](C(C)(C)C)O[C@@H]2C,·,30*,·,·,·,13
Cc1ccc(-n2c(SCc3ccc(Cl)c(Cl)c3)nnc2-c2ccc(C(C)(C)C)cc2)cc1,·,-3,·,·,·,·
CN(C)c1ccc(/C=N/NC(=O)CCCO)cc1,22,-4,20,-4,-1,·
CCCNC(=O)c1nnsc1S(=O)(=O)c1ccc(Cl)cc1,9,15,3,·,·,·
O=C(O)CN1C(=O)/C(=C\c2cc(Br)ccc2OCc2ccc([N+](=O)[O-])cc2)SC1=S,12,32*,2,14,-2,19
O=c1[nH]ncc(N/N=C\c2cccs2)c1Cl,36*,30*,-4,5,-3,-8
COC(=O)c1c(C)oc2c1cc(NS(=O)(=O)c1ccc(C(=O)O)cc1)c1ccccc12,19,38*,-3,20,2,-8
Cc1nnc(N/N=C/c2ccccc2C(F)(F)F)n1N,8,65*,-1,-1,-4,-8
CCOc1ccc(N=Cc2ccc(N(C)C)cc2)c(O)c1,24,·,-4,·,·,·
CCOC(=O)[C@]12CCCC3=C1N(CCC3)C(=O)[C@@H](CC(=O)NCc1cccc3ccccc13)C2,·,-5,·,·,·,·
COc1cc(C(=O)NNC(=S)NC(=O)c2ccc(Cl)cc2)cc(OC)c1OC,15,30*,0,-5,94,-4
SMILES,GDH-TPI counter,CCHF vOTU inh-1,Mtb FBA inh,RecA splice inh,Mtb betalactam,CCHF vOTU inh-2
CC(C)C[C@H](NC(=O)c1nc[nH]c1C(=O)NC1CCN(C(=O)OC(C)(C)C)CC1)C(=O)OCc1ccccc1,-4,31*,-7,1,98,14
Nc1c(Br)cc2c3c(cccc13)-c1ccccc1-2,·,10,·,·,·,·
COC(=O)[C@]12CCCCC=C1N(Cc1ccc(OC)cc1)C(=O)[C@@H]2CC(=O)NCC1CCCCC1,·,15,·,·,·,·
O=C(c1cc2c(s1)-c1ccccc1OC2)N1CCN(c2ccccc2)CC1,24,-8,15,2,-5,·
O=C(Nc1ccc(-c2nnc(-c3ccco3)o2)cc1)C(c1ccccc1)c1ccccc1,19,0,7,-3,-11,·
CC(=O)Nc1ccc(NC(=O)c2ccc(S(=O)(=O)N3CCCCCC3)cc2)cc1,13,43*,-3,·,·,0
